# Source: PubChem BioAssay (NCI)
# This is part of a sample that, as a whole, favours compounds with a hit. Of some 83,000 tested, about 20% had one in any assay.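 Plates (96-well) were seeded with cells, treated with compound at one concentration, and incubated for 48 hours before percent growth was determined.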 Unmarked numbers belong to inactive results. The source made the active and inactive calls. How the source made its calls: active means growth percent below 10; inactive means the rest.
# Tested on: HOP-62 NSCLC
# Experiment: NCI-60 one-dose screen, 48 h (100 = growth as untreated, 0 = no growth, -100 = all killed)
# Conditions: 10 µM unless noted
row,Structure (SMILES),growth
1,COc1cc(C(=O)n2nc(N3CCN(C)CC3)c3cc(N)ccc32)cc(OC)c1OC,32.5%
2,O=C1N[C@@H]2NC(=[N+]3CCOCC3)N[C@@H]2N1,103%
3,N#Cc1c(N)nnn1Cc1cc(=O)oc2c1ccc1ccccc12,101%
4,COc1cc(OC)cc(C2=C3CC[C@@H]4[C@H](CC[C@]5(C)C(=O)CC[C@@H]45)C3=CC3C(O)c4cccnc4N4C(=O)COC234)c1 (stereo not given in full),95.3%
5,C=C(C)[C@@H]1CC[C@]2(C(=O)N3CCN(C)CC3)CC[C@]3(C)[C@H](CC[C@@H]4[C@@]5(C)CC(=C/c6ccncc6)/C(=N/O)C(C)(C)[C@@H]5CC[C@]43C)[C@@H]12,96.8%
6,CN1CCN(Cc2ccc3c(NNC(=O)c4ccccc4)nc4cc(F)ccc4n23)CC1,24.1%
7,CCOC(=O)c1c2c(n3ccc(C)cc13)C(=O)c1ccccc1C2=O,106%
8,CCCC(=O)NC(c1ccc2c(c1)OCO2)c1ccc2cccnc2c1O (stereo not given),20.4%
9,Cc1nc2sc(C(=O)Nc3ccccc3)c(N)c2cc1C(=O)c1ccccc1,34.5%
10,COC(=O)c1ccc2c(c1)C(=O)c1c-2n(CCCN)c(=O)c2cc([N+](=O)[O-])ccc12,-93.2% (active)
11,CO[C@]12C=C/C(=C(/C(=O)OCc3cccnc3)C(=O)CCCCCCCC[C@@]3(OC)C=C/C(=C(/C(=O)OCc4cccnc4)C(=O)CCCCCCCC1)O3)O2,30.9%
12,Brc1c2c(c(Br)c3ccccc13)CCCC2,84%
13,Cc1cc2c([nH]1)CSc1cc(S(=O)(=O)c3ccccc3)c(=O)[nH]c1-2,33% [100 µM]
14,CC1=C(Nc2ccc(N3CCN(C)CC3)cc2)C(=O)c2cncnc2C1=O,107%
15,CCCCCCC1(C)NCCO1 (stereo not given),105%
16,C#CCOc1cccc(Nc2ncnc3ccc(NC(=O)CCl)cc23)c1,-35.4% (active)
17,COc1ccc(C(=O)C2C(c3ccc(OC)cc3)CN(C)C23C(=O)Nc2ccccc23)cc1 (stereo not given),94.3%
18,CCN(CC)CCNC(=O)c1cn2ncnc(Oc3ccc(NC(=O)Nc4ccc(Cl)c(C(F)(F)F)c4)c(F)c3)c2c1C,36.5%
19,CC(=O)OCc1nc(C#N)c(N(C)C)o1,91.4%
20,CN[C@]12CC3(C=CC(=O)C=C3)O[C@@]1(Cc1ccc(OC)cc1)N(C)C(=O)N2,23.9%

row,Structure (SMILES),growth
1,C=C(CNCCc1ccc(O)cc1)[C@@H]1CC[C@]2(CO)CC[C@]3(C)[C@H](CC[C@@H]4[C@@]5(C)CCC(NCCO)C(C)(C)[C@@H]5CC[C@]43C)[C@@H]12 (stereo not given in full),-68.7% (active)
2,O=C1/C(=C\c2cn(-c3ccccc3)nc2-c2ccc(-c3cccs3)cc2)CCc2ccccc21,75.5%
3,Cc1ccc(-c2nn(-c3ccccc3)cc2C=C2C(=O)ON=C2C(C)C)cc1,88.6%
4,CC/C(=C(/c1ccc(Cl)cc1)c1ccc(OCCN2CCCC2)cc1)c1ccc(OC)cc1,92.6%
5,Cc1c(-c2nc3ccc(F)cc3c(=O)[nH]2)c2ccccc2n1C,38.4%
6,COC1=CC(c2ccc[nH]2)=N/C1=C\c1[nH]c(C)c(C(=O)OCc2ccccc2)c1C,-43.2% (active)
7,COc1ccc(C/C(C)=C(/c2ccc(OCCN3CCCCC3)cc2)c2ccc(OC(=O)NCc3ccccc3)cc2)cc1,-89.2% (active)
8,CC(C)N1CN2C(=S)NC3C2N(C1)C(=S)N3C (stereo not given),103%
9,CCCCN[C@H]1CC[C@@]2(C)[C@@H](CC[C@@]3(C)[C@H]2[C@H](O)C[C@H]2/C(=C(\CCC=C(C)C)C(=O)OC)[C@@H](OC(C)=O)C[C@@]23C)[C@@H]1C,103%
10,O=[N+]([O-])c1ccc(-c2nc(N3CCOCC3)c3c4c(sc3n2)CCCC4)cc1,82.4%
11,COc1cc(N2C(=O)[C@H](O)C2c2ccc(SC)cc2)cc(OC)c1OC (stereo not given in full),21.6%
12,C#Cc1ccc(NC(=O)c2ccc(/C=C/C(=O)c3nccn3C)cc2)cc1,-47% (active)
13,Cc1nnc(NC(=O)c2nc(S(=O)(=O)Cc3ccc(F)cc3)ncc2Cl)s1,86.1%
14,Cc1ccccc1/C=C1\CN(C(=O)OC(C)(C)C)C/C(=C\c2ccccc2C)C1=O,48.2%
15,C[C@]12C=CC(=O)C=C1CCC1C2[C@@H](O)C[C@@]2(C)C1CC[C@]2(O)C(=O)COC(=O)CCC(=O)O (stereo not given in full),121%
16,O=C(Cn1c2c(c3ccccc31)CCCC2)Nc1ccc(-c2nc3ccccc3s2)cc1,102%
17,Cc1cc(Cl)ccc1Nc1nc(C(F)(F)F)ccc1C(=O)N/N=C/c1ccc([N+](=O)[O-])cc1,-33.6% (active)
18,O=C(Nn1c2c(sc1=NCc1ccccc1)C(=O)c1ccccc1C2=O)c1cc2ccc1CCc1ccc(cc1)CC2,77.5%
19,CC(C)c1ccc(COCc2cc(CN3CCCC3)c(O)c3ncccc23)cc1,2.49% (active)
20,Cn1cccc1C(=O)C1C(c2cccc([N+](=O)[O-])c2)C2C3CCCCC3CN2C12C(=O)Nc1ccc(Cl)cc12 (stereo not given),62.3%
